Experimental data: PubChem BioAssay AID1159580 (chemical genetic matrix, 2015)
Screen size: about 5,500 compounds; about 2,000 (36%) were called active. Inconclusive results (about 18%) are left out. Some of the results follow. A number with no mark means an inactive call. No stated cut-off is given here; in the data, active means normalized growth mostly below about 0.91 (no sharp cut-off); inconclusive means no clear call, values can overlap the other calls; inactive means mostly above about 0.92.

Assay: chemical genetic growth profiling, strain panel (AID 1159580);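 further: tested at 20 µM; growth read once vehicle control cultures reached saturation at 30 °C; 1 = growth at the plate median or of vehicle wells; lower values mean less growth of the strain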
Conditions: S. cerevisiae deletion strains, growth OD

In the case of `O=C(Nc1ccc(F)c(Cl)c1)c1ccccc1O`, the normalized growth (locus YAR019C, strain CDC15, hits give low values) is reported as 0.9, the normalized growth (locus YBL105C, strain PKC1, hits give low values) is reported as 0.897 (active) and the normalized growth (locus YBR135W, strain CKS1, hits give low values) is reported as 0.888 (active). For the same compound, the normalized growth (locus YBR136W, strain MEC1, hits give low values) was 0.899, the normalized growth (locus YBR160W, strain CDC28, hits give low values) was 0.899 and the normalized growth (locus YDL017W, strain CDC7, hits give low values) was 0.895 (active). The normalized growth (locus YDL028C, strain MPS1, hits give low values) was 0.897, the normalized growth (locus YDL101C, strain DUN1, hits give low values) was 0.951 and the normalized growth (locus YDL108W, strain KIN28, hits give low values) was 0.896 (active). For the same compound, the normalized growth (locus YDL132W, strain cdc53, hits give low values) was 0.879 (active), the normalized growth (locus YDL214C, strain PRR2, hits give low values) was 0.83 and the normalized growth (locus YDR052C, strain DBF4, hits give low values) was 0.884 (active). The normalized growth (locus YDR054C, strain cdc34, hits give low values) was 0.885, the normalized growth (locus YDR226W, strain ADK1, hits give low values) was 0.877 (active) and the normalized growth (locus YDR477W, strain SNF1, hits give low values) was 0.834. The normalized growth (locus YER123W, strain YCK3, hits give low values) was 0.76, the normalized growth (locus YER133W, strain GLC7, hits give low values) was 0.862 and the normalized growth (locus YFL009W, strain cdc4, hits give low values) was 0.888 (active). For the same compound, the normalized growth (locus YFL029C, strain CAK1, hits give low values) was 0.884, the normalized growth (locus YFR003C, strain YPI1, hits give low values) was 0.897 (active) and the normalized growth (locus YFR019W, strain FAB1, hits give low values) was 0.904. For the same compound, the normalized growth (locus YFR028C, strain CDC14, hits give low values) was 0.884 (active), the normalized growth (locus YGR040W, strain KSS1, hits give low values) was 0.819 and the normalized growth (locus YGR052W, strain FMP48, hits give low values) was 0.8. For the same compound, the normalized growth (locus YGR092W, strain DBF2, hits give low values) was 0.519, the normalized growth (locus YHR030C, strain SLT2, hits give low values) was 0.768 (active) and the normalized growth (locus YHR079C, strain IRE1, hits give low values) was 0.632. It also gave a normalized growth (locus YHR082C, strain KSP1, hits give low values) of 0.76, a normalized growth (locus YHR205W, strain SCH9, hits give low values) of 0.747 and a normalized growth (locus YIL147C, strain SLN1, hits give low values) of 0.895. For the same compound, the normalized growth (locus YJL095W, strain BCK1, hits give low values) was 0.676, the normalized growth (locus YJL128C, strain PBS2, hits give low values) was 0.846 and the normalized growth (locus YJL157C, strain FAR1, hits give low values) was 0.803. For the same compound, the normalized growth (locus YJR016C, strain ILV3, hits give low values) was 0.895 (active), the normalized growth (locus YJR066W, strain TOR1 (second series), hits give low values) was 0.882 and the normalized growth (locus YJR066W, strain TOR1, hits give low values) was 0.745. It also gave a normalized growth (locus YKL048C, strain ELM1, hits give low values) of 0.893, a normalized growth (locus YKL067W, strain YNK1, hits give low values) of 0.825 and a normalized growth (locus YKL101W, strain HSL1, hits give low values) of 0.807. The normalized growth (locus YKL193C, strain SDS22, hits give low values) was 0.885 (active), the normalized growth (locus YKL203C, strain TOR2, hits give low values) was 0.863 and the normalized growth (locus YLR113W, strain HOG1, hits give low values) was 0.669 (active). It also gave a normalized growth (locus YLR133W, strain CKI1, hits give low values) of 0.762, a normalized growth (locus YLR403W, strain SFP1, hits give low values) of 0.743 and a normalized growth (locus YML070W, strain DAK1, hits give low values) of 0.777. The normalized growth (locus YMR001C, strain CDC5, hits give low values) was 0.891, the normalized growth (locus YMR205C, strain PFK2 (second series), hits give low values) was 0.769 and the normalized growth (locus YMR277W, strain FCP1, hits give low values) was 0.9. The normalized growth (locus YNL006W, strain LST8, hits give low values) was 0.893 (active), the normalized growth (locus YNL020C, strain ARK1, hits give low values) was 0.745 and the normalized growth (locus YNL161W, strain CBK1, hits give low values) was 0.904. The normalized growth (locus YNL183C, strain NPR1, hits give low values) was 0.759, the normalized growth (locus YNL207W, strain RIO2, hits give low values) was 0.893 and the normalized growth (locus YNL222W, strain SSU72, hits give low values) was 0.906. For the same compound, the normalized growth (locus YNL307C, strain MCK1 (second series), hits give low values) was 0.833, the normalized growth (locus YOL078W, strain AVO1, hits give low values) was 0.897 and the normalized growth (locus YOL136C, strain PFK27, hits give low values) was 0.846. It also gave a normalized growth (locus YOR061W, strain CKA2, hits give low values) of 0.842, a normalized growth (locus YOR119C, strain RIO1, hits give low values) of 0.936 and a normalized growth (locus YOR231W, strain MKK1, hits give low values) of 0.829. The normalized growth (locus YOR329C, strain SCD5, hits give low values) was 0.913, the normalized growth (locus YPL031C, strain PHO85, hits give low values) was 0.796 and the normalized growth (locus YPL153C, strain RAD53, hits give low values) was 0.799. For the same compound, the normalized growth (locus YPL204W, strain HRR25, hits give low values) was 0.797, the normalized growth (locus YPL209C, strain IPL1, hits give low values) was 0.895 (active) and the normalized growth (locus YPL256C, strain CLN2, hits give low values) was 0.756 (active). The normalized growth (locus YPR025C, strain CCL1, hits give low values) was 0.894 (active), the normalized growth (locus YPR106W, strain ISR1, hits give low values) was 0.911 and the normalized growth (locus YPR111W, strain DBF20, hits give low values) was 0.887. It also gave a normalized growth (strain NNK1, hits give low values) of 0.899 and a normalized growth (strain TSCII, hits give low values) of 0.892.
